# Source: PubChem BioAssay (National Center for Advancing Translational Sciences (NCATS))
# JMJD2A Tudor inh: inhibitors of human JMJD2A Tudor domain | O75164 | 390,000 tested, 4.4% active | AlphaScreen JMJD2A-Tudor / H3K4me3 peptide binding | Potency, µM (doses to about 114 µM), for the others: top-dose activity change, negative = inhibition, usual class: inhibitors; also: % is scaled to controls: 0 for no effect and ±100 for the full control effect; nearly all actives have a fitted effect of over 50% in size
# L3MBTL1 block: inhibitors of human L3MBTL1. Q9Y468. Potency, µM (highest dose often 57.1 µM), inactives show at the highest dose activity, negative = inhibition, most hits filed as inhibitors. AID 485360. AlphaScreen L3MBTL1–H3K9me1 peptide binding. 230,000 tested, 0.66% active; also: % is scaled to controls: 0 for no effect and ±100 for the full control effect; nearly all actives have a fitted effect of over 60% in size
#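 AlphaScreen assay: L3MBTL1 (50 nM final) was preincubated 30 min at room temperature with biotinylated H3(1-15)K9me1 peptide (75 nM final), then 30 min with library compounds; streptavidin donor and nickel chelate acceptor beads (10 ug/mL final) added, 30 min dark.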
# HP1b chromo inh: inhibitors of HP1-beta chromodomain binding to methylated histone tails; P83916; AlphaScreen HP1-beta / biotin-H3K9me3 peptide binding; Potency, µM (titrated, usually from 114 µM), for the others: at the highest dose activity change, negative = inhibition, hits mostly inhibitors; 390,000 tested, 0.56% active; also: nearly all actives have a fitted effect of over 70% in size
#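 Compound inhibition of the preformed complex between 50 nM HP1-beta and 50 nM biotinylated H3K9me3 peptide was read by AlphaScreen. Buffer was PBS pH 7.4 with 0.01% Tween-20. Incubations ran 30 min at room temperature, with 10 ug/mL donor/acceptor beads.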
# G9a block: inhibitors of human histone lysine methyltransferase G9a | Q96KQ7 | G9a H3K9 monomethylation, AlphaScreen, 2 h | Potency, µM (highest dose often 102 µM), for the others: top-dose activity, negative = inhibition, hits mostly inhibitors | 350,000 tested, 8.8% active | AID 504332; also: % is scaled to controls: 0 for no effect and ±100 for the full control effect; nearly all actives have a fitted effect of over 75% in size
#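 Signal arises when biotinylated H3K9 peptide, once monomethylated, bridges streptavidin donor and antibody-captured acceptor beads. Enzyme at 20 nM was preincubated 15 min with test compounds; peptide 500 nM and SAM 20 uM then reacted for 2 h.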
# Sfp inh: inhibitors of Bacillus subtilis Sfp phosphopantetheinyl transferase; Potency, µM, without a hit: largest response in the series, negative = inhibition, actives largely listed as inhibitors; 310,000 tested, 3.5% active; Q9F4F7; Biochemical Sfp PPTase activity, qHTS;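 also: the enzyme is Sfp with the accession as filed and its product quenches rhodamine fluorescence; 0% = enzyme reaction without inhibitor and -100% = no enzyme wells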
#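 Fluorescence-quenching assay: 15 nM Sfp-PPTase preincubated 15 min at room temperature with compound, then 5 uM rhodamine-CoA and 12.5 uM BHQ-2-labelled YbbR peptide added. Fluorescence (ex 525/em 598 nm) read at start and after 30 min; difference gives rate.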
# BAZ2B inh: BAZ2B (human) inhibition; Q9UIF8; AlphaScreen BAZ2B-H3K14Ac peptide displacement; Potency, µM (titrated, usually from 114 µM), without a hit: at the top dose activity change, negative = inhibition, most hits filed as inhibitors; 360,000 tested, 4.4% active; also: % is scaled to controls: 0 for no effect and ±100 for the full control effect; nearly all actives have a fitted effect of over 60% in size
#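 In this displacement format the biotinylated H3(5-23) peptide acetylated at Lys14 serves as ligand at 50 nM, with BAZ2B at 50 nM in PBS pH 7.4 containing 0.01% Tween-20. Donor and acceptor beads are 10 ug/mL final.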
# Starred values were filed as active, the others as inactive; ? = inconclusive; / = not tested or not shown; [ ] = dose if it differs, or a comment. A selection: hits, their analogues and other compounds. The true share with any hit is near 12%. Calls follow the shape of the dose curve; as a rule, active = well fitted curve in the direction sought with a large enough effect; inconclusive = small, poorly fitted or top-dose-only effect, or another doubt; inactive = no such curve, though single readings can be large; an effect the other way counts as inactive or inconclusive. Potency is read from the fitted curve at half-maximal effect.
SMILES,JMJD2A Tudor inh,L3MBTL1 block,HP1b chromo inh,G9a block,Sfp inh,BAZ2B inh
CCCCN(C)C(=O)C1CCN(Cc2ccc(OCc3ccccc3)cc2)CC1,3.5µM*,11%,-51%,?,-15%,?
COC(=O)CSC1=C(C#N)C(c2ccc(C)cc2)C2=C(CCCC2=O)N1 (stereo not drawn),0%,7%,46%,?,56µM*,9%
COc1cc(C2C3=C(CCCC3=O)Nc3[nH]n(-c4ccccc4)c(=O)c32)cc(OC)c1OC (stereo not drawn),-10%,/,51%,?,-1%,-27%
COc1cc(S(=O)(=O)N2CCOCC2)ccc1NC(=O)COC(=O)CC12CC3CC(CC(C3)C1)C2,-20%,/,41%,1.4µM*,5%,-2%
CC1=C(c2ccc(C)c(C)c2)S(=O)(=O)N=C1N1CCC(C(=O)NCc2ccc(C)o2)CC1,-9%,/,1%,19%[59 µM],/,-21%
COc1ccc(-c2nnc(NC(=O)c3ccc(S(=O)(=O)N4COCC4(C)C)cc3)o2)cc1,3%[11.4 µM],14%,-13%,16%[2.33 µM],28%,56µM*
O=C(O)c1ccn(Cn2cnc3ccccc32)n1,22µM*,6%,4%,?,-1%,?
CCCCCC(=O)OCCc1c(C)nc2nc[nH]n2c1=O,5%[11.4 µM],/,49%,6%,13%,-38%
Cc1cccc(-c2sc(Nc3ccccc3)n[n+]2-c2ccccc2)c1,79µM*,-2%,15%,-20%[2.33 µM],/,50µM*
Cc1nc2cc3nc(C)sc3cc2s1,-30%,-7%,?,7.1µM*,40µM*,-7%
Cc1ccc(NC(=O)Cn2cnc3c2c(=O)n(C)c(=O)n3C)cc1C,3%,/,35%,-33%[59 µM],/,5%
c1ccc(CCn2cnc3ccccc32)cc1,-14%,28%,27%,64%,15%,-1%
O=C(NC1CCC(O)CC1)c1ccc(-c2ccc(Cl)cc2)o1 (stereo not drawn),-26%,-8%,15%,?,/,-32%
O=C(CSc1nnc(CNC(=O)c2ccco2)o1)Nc1cccc(F)c1,-2%,/,8%,7%[59 µM],13%,-12%
N[C@@H](COC(c1cccc(F)c1)c1ccccc1OCc1ccccc1)C(=O)O (stereo partly drawn),/,/,/,/,-14%,/
O=C(CSc1nnc(SCc2ccccc2)s1)NNC(=S)Nc1ccccc1,-23%,-12%,-38%,2.2µM*,-17%,-22%
Cc1ccc(CC(=O)NCc2ccc(Cl)cc2)cc1,?,1%,?,-9%,11%,?
Cc1ccc(C)c(Nc2nnc(-c3ccc(C)c(S(=O)(=O)N4CCN(C)CC4)c3)c3ccccc23)c1,?,/,-2%,13µM*,/,?
COc1ccccc1CN1CCN(C2CCN(C(=O)NC(C)C)CC2)C(=O)C1=O,9%,/,24%,-7%[12.7 µM],/,-7%
CN(C)Cc1ccccc1-c1ccc2ncnc(N3CCOCC3)c2c1,/,/,/,/,-6%,/
COc1ccc(CNCc2ccc3c(c2)OCO3)c(OC)c1OC,0.79µM*,-2%,?,45µM*,-15%,-31%
CCCOc1ccc(-c2nc(SCC(=O)c3ccc(Cl)cc3)n[nH]2)cc1,?,/,42%,14µM*,/,-21%
CCc1ccc2occ(CC(=O)N(Cc3ccccc3)C3CCS(=O)(=O)C3)c2c1 (stereo not drawn),-25%,/,-1%,-10%[59 µM],/,-16%
CC(C)=CCc1c2c(c3occ(-c4ccc(O)c(O)c4)c(=O)c3c1O)C=CC(C)(C)O2,22µM*,/,?,/,37%,/
CN1C(=O)/C(=C/c2ccc(OCc3ccc(C(=O)O)cc3)c(Cl)c2)NC1=S,-33%,-11%,27%,?,13%,?
SMILES,JMJD2A Tudor inh,L3MBTL1 block,HP1b chromo inh,G9a block,Sfp inh,BAZ2B inh
COc1ccc(CN2CCC(C(N)=O)CC2)cc1OCc1ccccc1,32µM*,10%,?,/,-16%,?
Cc1ccc(C2=N/C(=C\N3CCCCC3)C(=O)O2)cc1,?,/,-19%,-32%[59 µM],50µM*,?
Cc1ccc(CSc2nc3cccnc3n2Cc2nc(-c3ccccc3F)oc2C)cc1,-31%,/,28%,?,/,-10%
CC[C@H](C)[C@H](NC(=O)[C@H](CC(=O)O)NC(=O)[C@H](CC(C)C)NC(=O)[C@H](Cc1cnc[nH]1)NC(=O)[C@H](C)NC(=O)[C@H](Cc1ccccc1)NC(=O)[C@H](Cc1ccc(O)cc1)NC(=O)[C@@H](NC(=O)[C@H](C)NC(=O)[C@H](CCC(=O)O)NC(=O)[C@H](CCCCN)NC(=O)[C@H](CC(=O)O)NC(=O)[C@H](CCSC)NC(=O)[C@H](CC(C)C)NC(C)=O)C(C)C)C(=O)N[C@H](C(=O)N[C@@H](Cc1c[nH]c2ccccc12)C(=O)O)[C@@H](C)CC,/,/,/,/,1%,/
Cc1cccc(NC(=S)Nn2cnnc2)c1C,-10%,41%,6%,/,10µM*,?
Cc1cccc(-c2nc(CS(=O)CC(=O)N3CCc4ccccc4C3)c(C)o2)c1 (stereo not drawn),-15%,-3%,23%,32µM*,40µM*,2%
CCCOC(=O)c1cccc(NC(=O)c2c(-c3ccccc3Cl)noc2C)c1,12%,/,33%,0%[59 µM],/,11%
CCCC1NC(C(=O)O)Cc2c1[nH]c1ccccc21 (stereo not drawn),16µM*,4%,-4%,/,-17%,-4%
CCOc1ccc(NC(=O)CCC(=O)N/N=C(\C)c2cccs2)cc1,-10%,/,66%,/,10%,-3%
Cc1oc2c(O)c(O)ccc2c(=O)c1-c1ccc(Cl)cc1,-29%,-26%,17%,5µM*,-18%,?
COc1cc([N+](=O)[O-])cc(/C=N\NC(=O)C2COc3ccccc3O2)c1O (stereo not drawn),56µM*,?,23%,?,23%,40µM*
Cc1cccc(/C=N/n2c(-c3cc(-c4ccccc4)n[nH]3)n[nH]c2=S)c1,79µM*,-19%,?,1.6µM*,?,-39%
COc1cc(C2SC[C@H]3C(=O)N(c4ccccc4)C(=O)N23)cc(OC)c1OC (stereo partly drawn),-13%,/,32%,-1%[59 µM],/,-4%
CN1CCN(Cc2nc(N)nc(Nc3ccc4c(c3)OCCO4)n2)CC1,?,45%,14%,-29%,3%,50µM*
Nc1nc(N2CCN(C(=O)c3ccco3)CC2)nc2ccccc12,3%[57.1 µM],-2%,53%,?,6%,7%
COc1cc(/C=N/NC(=O)c2nnn(-c3nonc3N)c2-c2cccs2)ccc1O,-35%,/,33%,53%,18%,-21%
CN(C)CCN(C(=O)c1ccc2ccccc2c1)c1nc2c(F)cccc2s1,?,/,1%,40µM*,-4%,-37%[57.1 µM]
CCOc1ccc(NC(=O)c2c[nH]n3c(=O)cc(C4CCN(C(=O)OC(C)(C)C)CC4)nc23)cc1,-23%,/,14%,11µM*,1%,-9%
FC(F)(F)c1ccccc1C1=CC(c2ccccc2)n2ncnc2N1 (stereo not drawn),-19%,/,50%,/,/,/
Cc1cccc(NC(=O)c2ccc(F)c(S(=O)(=O)NCc3ccco3)c2)c1,-27%,/,16%,50µM*,-6%,?
Cc1ccccc1C(=O)Nc1cc(C(F)(F)F)ccc1-n1cncn1,-2%,11%,23%,-1%[2.33 µM],/,-5%
CC(C)Cc1nc2ccc(N)cc2[nH]1,22µM*,-11%,19%,?,19%,-35%
Cc1ccc(-n2c(O)c(/C=N/Nc3ccc(S(=O)(=O)N4CCOCC4)cc3[N+](=O)[O-])c3ccccc3c2=O)c(C)c1,28µM*,?,4µM*,8.9µM*,-18%,13µM*
COc1cc(/C=N/N2CCN(c3ccccc3OC)CC2)ccc1O,?,-2%,-9%,?,6%,?
